Data from PubChem BioAssay AID1159580 (chemical genetic matrix, 2015).
Among all 5,500 compounds or so, about 2,000 (36%) were called active. About 18% were inconclusive and are not listed. Cut-off read from the data, not from the text of the source: active = normalized growth mostly below about 0.91 (no sharp cut-off); inconclusive = no clear call, values can overlap the other calls; inactive = mostly above about 0.92. Some of the results follow.

Assay: chemical genetic growth profiling, strain panel (AID 1159580);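 note: tested at 20 µM; growth read once vehicle control cultures reached saturation at 30 °C; 1 = growth at the plate median or of vehicle wells; lower values mean less growth of the strain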
Conditions: growth OD

Measured: normalized growth

C=C1CCC2C(CC2(C)C)C(=O)CCC1O (stereo unspecified)
inactive: S. cerevisiae deletion strains, locus YJL168C, strain set2, hits give low values 1.01 | S. cerevisiae deletion strains, locus YJL187C, strain SWE1 (second series), hits give low values 1.06 | S. cerevisiae deletion strains, locus YJL187C, strain SWE1, hits give low values 0.993 | S. cerevisiae deletion strains, locus YJR066W, strain TOR1, hits give low values 0.949 | S. cerevisiae deletion strains, locus YKL009W, strain mrt4, hits give low values 1.02 | S. cerevisiae deletion strains, locus YKL068W, hits give low values 1 | S. cerevisiae deletion strains, locus YKL085W, strain MDH1 (second series), hits give low values 0.993 | S. cerevisiae deletion strains, locus YKL085W, strain MDH1, hits give low values 0.993 | S. cerevisiae deletion strains, locus YKL160W, strain elf1, hits give low values 0.982 | S. cerevisiae deletion strains, locus YKR001C, strain vps1, hits give low values 1.02 | S. cerevisiae deletion strains, locus YKR026C, strain gcn3, hits give low values 1 | S. cerevisiae deletion strains, locus YKR091W, strain srl3, hits give low values 0.988 | S. cerevisiae deletion strains, locus YLL001W, strain dnm1, hits give low values 0.954 | S. cerevisiae deletion strains, locus YLL026W, hits give low values 1 | S. cerevisiae deletion strains, locus YLL041C, strain sdh2, hits give low values 0.987 | S. cerevisiae deletion strains, locus YLR027C, strain aat2, hits give low values 0.996 | S. cerevisiae deletion strains, locus YLR039C, strain RIC1, hits give low values 1.04 | S. cerevisiae deletion strains, locus YLR058C, strain SHM2, hits give low values 1.04 | S. cerevisiae deletion strains, locus YLR102C, strain apc9, hits give low values 1.01 | S. cerevisiae deletion strains, locus YLR113W, strain HOG1, hits give low values 1.01 | S. cerevisiae deletion strains, locus YLR221C, strain rsa3, hits give low values 1.04 | S. cerevisiae deletion strains, locus YLR258W, strain gsy2, hits give low values 0.993 | S. cerevisiae deletion strains, locus YLR262C, strain YPT6 (second series), hits give low values 1.01 | S. cerevisiae deletion strains, locus YLR268W, strain sec22, hits give low values 1 | S. cerevisiae deletion strains, locus YLR320W, strain mms22, hits give low values 1.06 | S. cerevisiae deletion strains, locus YLR342W, strain FKS1, hits give low values 0.997 | S. cerevisiae deletion strains, locus YLR357W, strain rsc2, hits give low values 0.981 | S. cerevisiae deletion strains, locus YLR370C, strain arc18, hits give low values 1 | S. cerevisiae deletion strains, locus YLR371W, strain rom2, hits give low values 1.02 | S. cerevisiae deletion strains, locus YLR384C, strain iki3, hits give low values 1.01 | S. cerevisiae deletion strains, locus YLR418C, strain cdc73, hits give low values 1.05 | S. cerevisiae deletion strains, locus YML016C, strain PPZ1, hits give low values 1.02 | S. cerevisiae deletion strains, locus YML032C, strain rad52, hits give low values 1.01 | S. cerevisiae deletion strains, locus YML120C, strain ndi1, hits give low values 0.965 | S. cerevisiae deletion strains, locus YML124C, strain tub3, hits give low values 1.01 | S. cerevisiae deletion strains, locus YMR058W, strain fet3, hits give low values 0.98 | S. cerevisiae deletion strains, locus YMR078C, strain ctf18, hits give low values 1.01 | S. cerevisiae deletion strains, locus YMR125W, strain sto1, hits give low values 0.973 | S. cerevisiae deletion strains, locus YMR129W, hits give low values 1.01 | S. cerevisiae deletion strains, locus YMR205C, strain PFK2, hits give low values 0.955 | S. cerevisiae deletion strains, locus YMR223W, strain ubp8, hits give low values 1.03 | S. cerevisiae deletion strains, locus YMR231W, strain pep5, hits give low values 1.01 | S. cerevisiae deletion strains, locus YMR307W, strain GAS1, hits give low values 1.07 | S. cerevisiae deletion strains, locus YNL067W, strain RPL9B, hits give low values 1.03 | S. cerevisiae deletion strains, locus YNL071W, strain lat1, hits give low values 0.992 | S. cerevisiae deletion strains, locus YNL128W, strain TEP1, hits give low values 0.993 | S. cerevisiae deletion strains, locus YNL183C, strain NPR1, hits give low values 0.968 | S. cerevisiae deletion strains, locus YNL209W, strain ssb2, hits give low values 0.987 | S. cerevisiae deletion strains, locus YNL233W, strain BNI4, hits give low values 1.05 | S. cerevisiae deletion strains, locus YNL248C, strain rpa49, hits give low values 1.01 | S. cerevisiae deletion strains, locus YNL250W, strain rad50, hits give low values 1.05 | S. cerevisiae deletion strains, locus YNL271C, strain bni1, hits give low values 1.01 | S. cerevisiae deletion strains, locus YNL298W, strain CLA4, hits give low values 1.03 | S. cerevisiae deletion strains, locus YNL307C, strain MCK1, hits give low values 1.03 | S. cerevisiae deletion strains, locus YNL322C, strain KRE1 (second series), hits give low values 0.974 | S. cerevisiae deletion strains, locus YNL322C, strain KRE1, hits give low values 0.991 | S. cerevisiae deletion strains, locus YNR049C, strain mso1, hits give low values 0.995 | S. cerevisiae deletion strains, locus YNR052C, strain pop2, hits give low values 1.03 | S. cerevisiae deletion strains, locus YOL012C, strain htz1 0.879 | S. cerevisiae deletion strains, locus YOL147C, strain pex11, hits give low values 1 | S. cerevisiae deletion strains, locus YOR001W, strain rrp6, hits give low values 1.02 | S. cerevisiae deletion strains, locus YOR061W, strain CKA2, hits give low values 1.02 | S. cerevisiae deletion strains, locus YOR069W, strain VPS5, hits give low values 1.01 | S. cerevisiae deletion strains, locus YOR070C, strain gyp1, hits give low values 1.02 | S. cerevisiae deletion strains, locus YOR080W, strain dia2, hits give low values 0.995 | S. cerevisiae deletion strains, locus YOR083W, strain WHI5, hits give low values 0.988 | S. cerevisiae deletion strains, locus YOR106W, strain vam3, hits give low values 0.961 | S. cerevisiae deletion strains, locus YOR136W, strain idh2, hits give low values 1.01 | S. cerevisiae deletion strains, locus YOR144C, strain elg1, hits give low values 1 | S. cerevisiae deletion strains, locus YOR184W, strain ser1, hits give low values 0.989 | S. cerevisiae deletion strains, locus YOR231W, strain MKK1, hits give low values 0.994 | S. cerevisiae deletion strains, locus YOR265W, strain rbl2, hits give low values 0.992 | S. cerevisiae deletion strains, locus YOR270C, strain vph1, hits give low values 0.986 | S. cerevisiae deletion strains, locus YOR290C, strain snf2, hits give low values 0.956 | S. cerevisiae deletion strains, locus YOR316C, strain cot1, hits give low values 1.03 | S. cerevisiae deletion strains, locus YPL051W, strain arl3, hits give low values 1 | S. cerevisiae deletion strains, locus YPL078C, strain atp4, hits give low values 0.946 | S. cerevisiae deletion strains, locus YPL106C, strain sse1, hits give low values 0.958 | S. cerevisiae deletion strains, locus YPL240C, strain hsp82, hits give low values 0.998 | S. cerevisiae deletion strains, locus YPL256C, strain CLN2, hits give low values 1.02 | S. cerevisiae deletion strains, locus YPR119W, strain clb2, hits give low values 1.02 | S. cerevisiae deletion strains, locus YPR141C, strain kar3, hits give low values 1.01 | S. cerevisiae deletion strains, locus YPR163C, strain tif3, hits give low values 1.02 | S. cerevisiae deletion strains, locus YPR167C, strain met16, hits give low values 1.02 | S. cerevisiae deletion strains, strain wtn01, hits give low values 1.01 | S. cerevisiae strains, strain wild type, hits give low values 0.989
